# Measurements as given in PubChem BioAssay (EPA / NIEHS).
# Inconclusive results are not listed. Calls of active or inactive are those of the source. Rule for the calls: active = hit-call score of the fitted dose curve at least 0.9, where 1 is the maximum; inconclusive = response in the unintended direction; inactive = score below 0.9.
# What was measured:
# [1] = ATG_XTT_Cytotoxicity: Cytotoxicity Assessment in the Attagene TRANS-FACTORIAL HepG2 Assay (AID 2283584)
# How it was run: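 Cells: human HepG2, transiently transfected with MRTU reporter constructs. Exposure 24 h. Readout: XTT, cell number. Baseline/neg ctrl DMSO; loss-of-signal scored.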
# [2] = TOX21_p53_BLA_p2_viability: Viability Assessment in the Tox21 HCT-116 p53 Agonism Beta-lactamase Assay, Phase 2 (AID 2283591);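 note: compound exposure lasted 16 h at 37 °C; actives lower the ATP signal meaning cytotoxicity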
# How it was run: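 HCT116 p53-bla cells, 4000/well, dosed after 5 h plating (217-fold dilution of DMSO stocks) and incubated 16 h at 37C. Viability taken as cellular ATP by CellTiter-Glo luminescence after 30 min RT; signal loss marks cytotoxicity.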
# [3] = target: Cellular tumor antigen p53 (Homo sapiens) (UniProt P04637); assay: TOX21_p53_BLA_p2_ratio: Tox21 HCT-116 p53 Agonism Beta-lactamase Assay, Ratio, Phase 2 (AID 2283592)
# Sequence of Cellular tumor antigen p53 (Homo sapiens) (P04637 whole entry, looked up): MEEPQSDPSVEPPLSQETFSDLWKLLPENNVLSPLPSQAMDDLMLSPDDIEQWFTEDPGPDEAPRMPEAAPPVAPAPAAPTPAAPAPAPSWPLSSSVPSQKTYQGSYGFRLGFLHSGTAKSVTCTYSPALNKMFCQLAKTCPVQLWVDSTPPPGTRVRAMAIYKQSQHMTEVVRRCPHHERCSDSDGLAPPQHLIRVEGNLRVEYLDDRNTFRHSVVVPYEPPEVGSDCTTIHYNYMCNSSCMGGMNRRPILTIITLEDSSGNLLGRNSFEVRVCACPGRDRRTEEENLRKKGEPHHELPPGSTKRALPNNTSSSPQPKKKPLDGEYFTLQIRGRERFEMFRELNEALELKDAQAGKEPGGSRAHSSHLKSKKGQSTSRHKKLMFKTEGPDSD
# How it was run: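 HCT116 p53-bla; 4000 cells/well; 5 h pre-incubation; cpd in DMSO, 217-fold dilution; 16 h 37C/5% CO2; CCF4-AM 2 h RT; Ex 405, Em 460/530 ratio; DMSO = baseline; positive fitting direction.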
# [4] = TOX21_p53_BLA_p3_viability: Viability Assessment in the Tox21 HCT-116 p53 Agonism Beta-lactamase Assay, Phase 3 (AID 2283593);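 note: cells exposed to compound for 16 h before reading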
# How it was run: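 HCT116 cells, 4000/well, dosed 5 h after plating by pin transfer (217-fold dilution from DMSO stock) and incubated 16 h at 37C, 5% CO2. Viability read as ATP luminescence with CellTiter-Glo after 30 min at room temperature.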
compound,measurement,setting,value
[Cl][Au]([Cl])[Cl],outcome,[1],inactive
same,AC50,[2],45.6 µM (active)
same,AC50,[3],74.1 µM (active)
same,AC50,[4],75.1 µM (active)
CCCC(C)=O,outcome,[1],inactive
same,outcome,[2],inactive
same,outcome,[3],inactive
same,outcome,[4],inactive
C=CC(=O)OCCCC,outcome,[1],inactive
same,outcome,[2],inactive
same,outcome,[3],inactive
CC(C)(C)c1ccc(C(=O)O)cc1,outcome,[1],inactive
same,outcome,[2],inactive
same,outcome,[3],inactive
OCc1ccc(Cl)cc1Cl,outcome,[1],inactive
same,outcome,[2],inactive
same,outcome,[3],inactive
CCOC(=O)[C@@H](C)Oc1ccc(Oc2nc3ccc(Cl)cc3o2)cc1,outcome,[1],inactive
same,outcome,[2],inactive
same,outcome,[3],inactive
c1ccc(CCc2ccccc2)cc1,outcome,[1],inactive
same,outcome,[2],inactive
same,outcome,[3],inactive
CCC(C)c1cc([N+](=O)[O-])cc([N+](=O)[O-])c1OC(=O)OC(C)C (centres undefined),outcome,[1],inactive
same,outcome,[2],inactive
same,AC50,[3],7.55 µM (active)
same,outcome,[4],inactive
OCC#CCO,outcome,[1],inactive
same,outcome,[2],inactive
same,outcome,[3],inactive
O=C(O)CCCCCCCCC(=O)O,outcome,[1],inactive
same,outcome,[2],inactive
same,outcome,[3],inactive
same,outcome,[4],inactive
COC(C)(C)CC(C)=O,outcome,[1],inactive
same,outcome,[2],inactive
same,outcome,[4],inactive
CCCCCCC(CO)CCCC (centres undefined),outcome,[1],inactive
same,outcome,[3],inactive
Cc1cc(S(=O)(=O)O)ccc1N=Nc1c(O)ccc2ccccc12,outcome,[1],inactive
same,outcome,[3],inactive
NC(=S)NNC(N)=S,outcome,[1],inactive
same,outcome,[2],inactive
same,outcome,[4],inactive
